In PubChem BioAssay (NCATS):
For some assays here: Entries with a potency or affinity are not part of this list. Active and inactive are the calls of the source. The rule behind the calls is not given here.

How the values were obtained:
[1] = Ebola virus entry assay, green fluorescence channel
[2] = Ebola virus entry assay, green channel fluorescence
[3] = Ebola virus entry assay, reporter ratio channel; AC50: Channel type: primary unless noted; outcome: Channel type: primary unless noted
[4] = Ebola virus entry assay, blue channel (ratio component)

Measured: efficacy
Throughout, for efficacy: 0% is about no effect.

COc1cc(OC)c(C(=O)CCCN2CCCC2)c(OC)c1
inactive: [1] -22.4% | [2] | [3] | [4]

COC(=O)/C=C(/C)N
inactive: [1] 22.1% | [2] | [3] | [4]

Nc1ccc(S(=O)(=O)Nc2ccccn2)cc1
inactive: [1] -13.9% | [2] | [3] | [4]

C[C@@H](O)[C@H]1C(=O)N2C(C(=O)O)=C(SCCN=CN)C[C@H]12
inactive: [1] 21.9% | [2] | [3] | [4]

COC(=O)c1cc(Cl)ccc1NS(=O)(=O)C(F)(F)F
inactive: [1] -9.07% | [2] | [3] | [4]

NC[C@H]1O[C@H](O[C@H]2[C@H](O[C@@H]3O[C@H](CO)[C@@H](O)[C@H]3O)C(O)[C@H](N)C[C@@H]2N)[C@H](N)[C@@H](O)[C@@H]1O (stereo partly drawn)
inactive: [1] -16% | [2] | [3] | [4]

O=C(O)c1ccccc1S
inactive: [1] 16.8% | [2] | [3] | [4]

O=C(NCN1CCOCC1)c1cnccn1
inactive: [1] 22.2% | [2] | [3] | [4]

CC(=O)OCC(COC(C)=O)OC(C)=O
inactive: [1] 12.7% | [2] | [3] | [4]

C[C@]12CCC(=O)C=C1CC[C@@H]1[C@@H]2[C@@H](O)C[C@@]2(C)[C@H]1CC[C@]2(O)C(=O)COC(=O)CCC(=O)O
inactive: [1] -14% | [2] | [3] | [4]

Cn1c([N+](=O)[O-])cnc1COC(N)=O
inactive: [1] 19.4% | [2] | [3] | [4]

Cc1cc(O)cc(C)c1Cl
inactive: [1] -20.2% | [2] | [3] | [4]

COc1c2occc2c(OC)c2c(=O)cc(C)oc12
inactive: [1] 13.6% | [2] | [3] | [4]

C[C@@H]1O[C@@H](OC[C@H]2O[C@@H](Oc3c(-c4ccc(O)c(O)c4)oc4cc(O)cc(O)c4c3=O)[C@H](O)[C@@H](O)[C@@H]2O)[C@H](O)[C@H](O)[C@H]1O
inactive: [1] 21.1% | [2] | [3] | [4]

CCCCCCCCCCCCCCCC(=O)NCCO
inactive: [1] 20.8% | [2] | [3] | [4]

CC(=O)Nc1ccc(/C=N/NC(N)=S)cc1
inactive: [1] 33.2% | [2] | [3] | [4]

COc1ccccc1OCC(O)CO (stereo not drawn)
inactive: [1] 12% | [2] | [3] | [4]

CC(=O)Oc1cccc2c1C(=O)c1c(OC(C)=O)cc(C(=O)O)cc1C2=O
inactive: [1] -17.1% | [2] | [3] | [4]

CCCCCCCCCCCCCCCC(=O)OC(C)C
inactive: [1] 10.3% | [2] | [3] | [4]

OCCc1ccccc1
inactive: [1] 36.8% | [2] | [3] | [4]

CCCCOC(=O)CC(CC(=O)OCCCC)(OC(C)=O)C(=O)OCCCC
inactive: [1] 21.9% | [2] | [3] | [4]

O=C(O)CSCC(=O)NC1CCSC1=O (stereo not drawn)
inactive: [1] -14.4% | [2] | [3] | [4]

OCc1cccnc1
inactive: [1] -9.44% | [2] | [3] | [4]

CC(=O)NS(=O)(=O)c1ccc(N)cc1
inactive: [1] 10.9% | [2] | [3] | [4]

CC1CCN(CCCC(=O)c2ccc(F)cc2)CC1
inactive: [1] -14.6% | [2] | [3] | [4]

CCCCC(CC)CNC(=O)CC(C)OC(=O)CCC(=O)O (stereo not drawn)
inactive: [1] 12.2% | [2] | [3] | [4]

C[C@@H](CN1CC(=O)NC(=O)C1)N1CC(=O)NC(=O)C1
inactive: [1] 17.9% | [2] | [3] | [4]

NS(=O)(=O)c1ccc(C(=O)O)cc1
inactive: [1] 11% | [2] | [3] | [4]

O=C(Cn1ccnc1[N+](=O)[O-])NCc1ccccc1
inactive: [1] -10.1% | [2] | [3] | [4]

CC(=O)N(c1onc(C)c1C)S(=O)(=O)c1ccc(N)cc1
inactive: [1] -8.94% | [2] | [3] | [4]

NCC(=O)CCC(=O)O
inactive: [1] -14.6% | [2] | [3] | [4]

CC1(C)O[C@H]2CC(=O)OC[C@]23[C@H]2CC[C@@]4(C)[C@H](c5ccoc5)OC(=O)[C@H]5O[C@]54[C@]2(C)C(=O)C[C@@H]13
inactive: [1] -20.6% | [2] | [3] | [4]

NC(=O)NC1NC(=O)NC1=O (stereo not drawn)
inactive: [1] -19.2% | [2] | [3] | [4]

CC(=O)SCC(CC(=O)c1ccc(C)cc1)C(=O)O (stereo not drawn)
inactive: [1] 17.3% | [2] | [3] | [4]

O=C(O)CCCCC(=O)O
inactive: [1] -12.4% | [2] | [3] | [4]

CN(CC1(C)CCCO1)S(=O)(=O)c1ccc(Cl)c(S(N)(=O)=O)c1 (stereo not drawn)
inactive: [1] -11% | [2] | [3] | [4]

OC1(c2ccc(Cl)cc2)CCNCC1
inactive: [1] 19.8% | [2] | [3] | [4]

CCCc1ccc(OCC(=O)N2CCN(C(=O)COc3ccc(CCC)cc3OC)CC2)c(OC)c1
inactive: [1] 12.4% | [2] | [3] | [4]

CCOc1ccc(NC(=O)CC(C)O)cc1 (stereo not drawn)
inactive: [1] 16.1% | [2] | [3] | [4]

COc1cc(C)c(Cc2cnc(N)nc2N)cc1OC
inactive: [1] -5.94% | [2] | [3] | [4]

CCN(CC)CCNC(=O)COc1ccc(OC)cc1
inactive: [1] 11.4% | [2] | [3] | [4]

NCCNCCNCCN
inactive: [1] 15% | [2] | [3] | [4]

CN1C(C)(C)CCCC1(C)C
inactive: [1] 14.2% | [2] | [3] | [4]

CN1CCN(N)CC1
inactive: [1] 16.4% | [2] | [3] | [4]

CCOC(=O)c1ccc(OCCN2C[C@H](O)[C@@H](O)[C@H](O)[C@H]2CO)cc1
inactive: [1] -12.9% | [2] | [3] | [4]

CCCCCN(CCCOC)C(=O)C(CCC(=O)O)NC(=O)c1ccc(Cl)c(Cl)c1 (stereo not drawn)
inactive: [1] -27.8% | [2] | [3] | [4]

CCCCOC(=O)c1ccc(N)cc1
inactive: [1] 12.8% | [2] | [3] | [4]

CC12CCC(CC1)C(C)(C)O2
inactive: [1] 14.6% | [2] | [3] | [4]

O=C(CCCl)NCCc1ccccc1
inactive: [1] -10.7% | [2] | [3] | [4]

NC(=O)c1cc[n+](CC2=C(C(=O)[O-])N3C(=O)[C@@H](NC(=O)Cc4cccs4)[C@H]3SC2)cc1
inactive: [1] -13.3% | [2] | [3] | [4]

CO/N=C(/C(=O)N[C@@H]1C(=O)N2C(C(=O)OCOC(=O)C(C)(C)C)=C(C)CS[C@H]12)c1csc(N)n1
inactive: [1] -17.1% | [2] | [3] | [4]

CC1(COc2ccc(CC3SC(=O)NC3=O)cc2)CCCCC1 (stereo not drawn)
inactive: [1] -16.4% | [2] | [3] | [4]

Cc1ccc(C(=O)C(=O)O)cc1C
inactive: [1] -11.1% | [2] | [3] | [4]

CO[C@@]1(NC(=O)CSCC#N)C(=O)N2C(C(=O)O)=C(CSc3nnnn3C)CS[C@@H]21
inactive: [1] -13.7% | [2] | [3] | [4]

CCOc1ccc2nc3cc(N)ccc3c(N)c2c1
inactive: [1] 18.4% | [2] | [3] | [4]

Cc1cc(=O)[nH]c(=S)[nH]1
inactive: [1] -11.2% | [2] | [3] | [4]

CCCc1c2oc(C(=O)O)cc(=O)c2cc2c(=O)cc(C(=O)O)n(CC)c12
inactive: [1] 16% | [2] | [3] | [4]

Cc1onc(-c2ccccc2)c1-c1ccc(S(N)(=O)=O)cc1
inactive: [1] 21% | [2] | [3] | [4]

CC(=O)N[C@@H](CC(C)C)C(=O)O
inactive: [1] -14.4% | [2] | [3] | [4]

Oc1ccccc1-c1nnco1
inactive: [1] 7.99% | [2] | [3] | [4]

CC(=O)[C@@]1(O)CC[C@H]2[C@@H]3C[C@H](C)C4=CC(=O)C=C[C@]4(C)[C@@]3(F)[C@@H](O)C[C@@]21C
inactive: [1] -18.9% | [2] | [3] | [4]

COc1cnc(NS(=O)(=O)c2ccc(N)cc2)nc1
inactive: [1] -24.4% | [2] | [3] | [4]
